# Results filed as inconclusive are left out. The source made the active and inactive calls. Rule for the calls: active = hit-call score of the fitted dose curve at least 0.9, where 1 is the maximum; inconclusive = response in the unintended direction; inactive = score below 0.9.
# System: SRY-box transcription factor 17 (SOX17) Protein Expression, Deisenroth Lab, SOX17 (gene 64321)
# Experiment: CCTE_Deisenroth_DEVTOX-GLR_Meso_SOX17: CCTE's DevTox GLR-Meso Assay Evaluation of SRY-box transcription factor 17 (SOX17) Protein Expression, Deisenroth Lab
# Protocol: CCTE_Deisenroth_DEVTOX-GLR_Meso assay is a cell-based, multiplex-readout assay that uses RUES2-GLR, a human pluripotent cell line, with measurements taken at 48 hours after chemical dosing in a 384-well microplateCCTE_Deisenroth_DEVTOX-GLR_Meso_SOX17 is 1 of 4 assay components calculated from the CCTE_Deisenroth_DEVTOX-GLR_Meso assay and it measures an the percentage of cells in an endoderm state. Using a type of inducible fluorescent protein reporter, gain-of-signal activity can be used to understand changes in gene expression with fluorescent microscopy. The percentage of SOX17+ cells are determined by calculating the number of SOX17+ cells divided by cell count. To generalize the intended target to other relatable targets, this assay component is annotated to the transcription factor intended target family, where the subfamily is SRY-related HMG-box.Data from the assay component CCTE_Deisenroth_DEVTOX-GLR_Meso_SOX17 was analyzed as 1 assay endpoint. The endpoint is the percent SOX17+ cell population minus the 0.2% DMSO control in the CCTE_Deisenroth_DEVTOX-GLR_Meso assay. This assay endpoint can be referred to as a secondary readout since this assay has produced multiple assay endpoints where this one serves as a measure of endoderm differentiation.
# All assay protocols are aligned to the DevTox GLR-Endo assay workflow. Cells are seeded into 384-well microplates for 24 hours prior to initiating differentiation in defined media for a total duration of 48 hours. A total of two chemical exposures are administered in 24-hour intervals during the 48-hour differentiation period. At the assay termination point, cells are fixed and stained with a fluorescent dye demarcating the nucleus. High-content imaging is used to acquire brightfield and fluorescent channel images across 5 fields per well. Cell identification and mean biomarker fluorescence intensities are calculated with image analysis software to determine the total cell counts for viability assessment and the biomarker expression frequency for each lineage-dependent assay. A typical experimental design tests a 10-point concentration series (1 nM - 200 uM) for 28 compounds in single technical replicate. Assay plate controls include non-differentiated pluripotent cells (baseline control), lineage-specific differentiated cells (differentiation control), and DMSO solvent exposed differentiated cells (solvent control). Experiments typically comprise a minimum of four experimental replicates (n=4).
SMILES,outcome,AC50
Nc1nc2ncc(CNc3ccc(C(=O)N[C@@H](CCC(=O)O)C(=O)O)cc3)nc2c(=O)[nH]1,inactive,
CN(Cc1cnc2nc(N)nc(N)c2n1)c1ccc(C(=O)N[C@@H](CCC(=O)O)C(=O)O)cc1,,0.0944 µM (active)
CCN(CC)CCNC(=O)c1c(C)[nH]c(/C=C2\C(=O)Nc3ccc(F)cc32)c1C,,0.8 µM (active)
CC(C)(c1ccc(O)cc1)c1ccc(O)cc1,,142 µM (active)
O=C1CCC(N2C(=O)c3ccccc3C2=O)C(=O)N1 (centres undefined),inactive,
O=C1NS(=O)(=O)c2ccccc21,inactive,
CC1=C(/C=C/C(C)=C/C=C/C(C)=C\C(=O)O)C(C)(C)CCC1,,30.2 µM (active)
CC/C(=C(/CC)c1ccc(O)cc1)c1ccc(O)cc1,,6.47 µM (active)
Nc1cccc2c1C(=O)N(C1CCC(=O)NC1=O)C2=O (centres undefined),inactive,
CC1=C(/C=C/C(C)=C/C=C/C(C)=C/C(=O)O)C(C)(C)CCC1,,22 µM (active)
O=c1[nH]cc(F)c(=O)[nH]1,,22.6 µM (active)
O=C1NC(=O)C(c2ccccc2)(c2ccccc2)N1,,146 µM (active)
CS(=O)(=O)OCCCCOS(C)(=O)=O,,107 µM (active)
CCCC(CCC)C(=O)O,inactive,

# Source: PubChem BioAssay AID2284418 (EPA ToxCast)
